APP 5UTR inh – APP translation inhibition; inhibition, % at 2 µM; SH-SY5Y APP 5'UTR-luciferase reporter, luminescence; AID 1285; actives 0.82% (n = 190,000);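 active = inhibition above a set limit, derived from the sample mean plus 3 SD, cut at about 45% in these data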
Ba/F3 V617F tox – reduce viability of Ba/F3 cells dependent on JAK2V617F. Ba/F3 EpoR-JAK2V617F viability, ATP luminescence. inhibition, % at 5.6 µM. actives 1.1% (n = 220,000);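 active = inhibition above the campaign mean plus 3 SD over all tested compounds, cut at about 24% in these data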;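 note: cytokine-independent growth of Ba/F3 cells driven by EpoR plus mutant JAK2; 0% = DMSO-treated cells and 100% = JAK inhibitor I control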
BaF3 tox – parental Ba/F3 viability inhibition as JAK2V617F counter-screen; AID 1486; actives 1.1% (n = 220,000); inhibition, % at 5.6 µM; CellTiter-Glo ATP luminescence;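 active = inhibition above a per-campaign cutoff, the mean inhibition of all tested compounds plus 3 SD, cut at about 27% in these data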;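 note: 0% = DMSO wells and 100% = JAK Inhibitor I control wells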
KLF5 inh – kruppel-like factor 5 inhibition; DLD-1 KLF5 promoter-luciferase reporter, luminescence; inhibition, % at 5 µM; actives 0.23% (n = 290,000);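 active = inhibition above a per-plate limit of that plate's mean compound inhibition plus 3 SD, cut at about 60% in these data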;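 note: 0% = DMSO wells and 100% = LY294002 at 200 µM; higher means less KLF5 promoter-driven luciferase light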
IEC-6 tox – kills IEC-6 intestinal cells in KLF5 counter-screen | IEC-6 cytotoxicity, luminescence viability | actives 0.78% (n = 290,000) | AID 1825 | inhibition, % at 5 µM; in the data active = inhibition above about 22%;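 note: 0% = plate median of test compound wells and 100% = cytotoxic reference compound wells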
An asterisk follows results filed as active. Shown are actives, neighbours in structure and some others; about 1.8% of the full set was active somewhere.

Screening CCSc1ncc(Cl)c(C(=O)Nc2ccc(S(N)(=O)=O)cc2)n1 returned KLF5 inh -12 and IEC-6 tox 2.
For O=C(/C=C/c1ccco1)NCc1ccc(F)cc1 the results were APP 5UTR inh -7, Ba/F3 V617F tox 2, BaF3 tox 6, KLF5 inh -43 and IEC-6 tox -5.
O=C(Nc1ccc(Cl)c(Cl)c1)C1C2C=CC3(O2)C1C(=O)N(CCN1CCCCC1)C3C(=O)NC1CCCCC1 (stereo unspecified) was read as KLF5 inh -13 and IEC-6 tox 7.
Screening CCOc1ccc(NS(=O)(=O)c2ccc(-c3ccc(=O)[nH]n3)o2)cc1 returned KLF5 inh -35 and IEC-6 tox 1.
CCOc1ccc(NC(=O)C2CSC(c3ccncc3)=N2)cc1 (stereo unspecified) was read as APP 5UTR inh 46*, Ba/F3 V617F tox 2, BaF3 tox 7, KLF5 inh 18 and IEC-6 tox 8.
CCOC(=O)/C(=N\Nc1cc(Cl)ccc1Cl)N1CCN(CC)CC1 was read as APP 5UTR inh 12, Ba/F3 V617F tox -1, BaF3 tox -3, KLF5 inh 19 and IEC-6 tox -2.
Cc1oc(C(=O)Nc2ccc(O)cc2)cc1COc1ccccc1 was read as APP 5UTR inh -14, Ba/F3 V617F tox 9, BaF3 tox 37*, KLF5 inh -10 and IEC-6 tox 5.
For COC(=O)c1sccc1NC(=S)N1CCN(c2cc(C)ccc2C)CC1 the results were APP 5UTR inh 6, Ba/F3 V617F tox 1, BaF3 tox 2, KLF5 inh -17 and IEC-6 tox -4.
For O=C(N/N=C/C(Br)=C\c1ccccc1)c1ccc2nc[nH]c2c1 the results were APP 5UTR inh 83*, Ba/F3 V617F tox 3, BaF3 tox 2, KLF5 inh 31 and IEC-6 tox 11.
`Cn1cc(CN2CCC(C(=O)N3CCCC3)CC2)c(-c2ccccc2F)n1` gave APP 5UTR inh 3, Ba/F3 V617F tox -3, BaF3 tox -1, KLF5 inh -8 and IEC-6 tox -9.
Cc1cccc(N2CC(O)(c3cccs3)[N+]3=C2CCCC3)c1 (stereo unspecified) was read as APP 5UTR inh -9, Ba/F3 V617F tox 26*, BaF3 tox 36*, KLF5 inh 11 and IEC-6 tox 11.
`O=C(/C=C/c1cccs1)NC(=S)NNC(=O)c1ccccc1O` gave APP 5UTR inh 18, Ba/F3 V617F tox 94*, BaF3 tox 54*, KLF5 inh 2 and IEC-6 tox -4.
`COc1ccccc1-n1cc([C@@H]2C[C@H]3CN(c4ccccc4)C(=O)[C@]34CCCN24)cn1` gave APP 5UTR inh 95*, Ba/F3 V617F tox -1, BaF3 tox 7, KLF5 inh -17 and IEC-6 tox -2.
Screening Cc1ccc2c(c1)C=CC(C#N)N2C(=O)c1ccccc1 (stereo unspecified) returned APP 5UTR inh 94*, Ba/F3 V617F tox 78*, BaF3 tox 36*, KLF5 inh 45 and IEC-6 tox 40*.
Screening Cc1ccc(NCCCCO)cc1C returned APP 5UTR inh 17, Ba/F3 V617F tox -2, BaF3 tox 8, KLF5 inh -16 and IEC-6 tox 2.
Screening C/[N+]([O-])=C\c1cccc(OCCN2CCN(c3ncc(C(F)(F)F)cc3Cl)CC2)c1 returned KLF5 inh -37 and IEC-6 tox -3.
CCSc1nc2sc3c(c2c(=O)n1-c1ccc(OC)cc1)CCN(C)C3 was read as Ba/F3 V617F tox 13, BaF3 tox 38*, KLF5 inh -18 and IEC-6 tox -6.
Cc1cc(NC(=O)c2cccs2)n(-c2nc3ccccc3[nH]2)n1 was read as APP 5UTR inh 10, Ba/F3 V617F tox -1, BaF3 tox 7, KLF5 inh -10 and IEC-6 tox -9.
Cc1ccc(NC(=O)/C=C/c2ccc([N+](=O)[O-])s2)c(C)c1 was read as APP 5UTR inh 93*, Ba/F3 V617F tox 11, BaF3 tox -2, KLF5 inh -9 and IEC-6 tox -1.
Screening O=C(NC(=S)NCCC1=CCCCC1)c1cncc(Br)c1 returned APP 5UTR inh -20, Ba/F3 V617F tox -2, BaF3 tox 3, KLF5 inh -57 and IEC-6 tox 4.
For O=C(c1cc2sccc2n1Cc1ccc(F)cc1)N1CCCc2ccccc21 the results were APP 5UTR inh 58*, Ba/F3 V617F tox -3, BaF3 tox -3, KLF5 inh -12 and IEC-6 tox 2.
For N/C(=N\OC(=O)c1ccccc1[N+](=O)[O-])c1ccccn1 the results were APP 5UTR inh -104, Ba/F3 V617F tox 0, BaF3 tox 37*, KLF5 inh -133 and IEC-6 tox 5.
Screening CCC(C)(C)c1ccc(OCCCC[n+]2ccc(C)cc2)c(C(C)(C)CC)c1 returned APP 5UTR inh -21, Ba/F3 V617F tox 102*, BaF3 tox 103*, KLF5 inh 35 and IEC-6 tox 21.
O=C(O)CCc1ccccc1OC(=O)c1ccccc1 was read as Ba/F3 V617F tox 0, BaF3 tox -4, KLF5 inh -15 and IEC-6 tox -8.
`COc1cccc(C2=NCCc3cc4c(cc32)OCO4)c1OC` gave APP 5UTR inh -2, Ba/F3 V617F tox -1, BaF3 tox 2, KLF5 inh 8 and IEC-6 tox -9.
`Cc1cc(Sc2nnc(N)s2)c2ccccc2n1` gave Ba/F3 V617F tox 96*, BaF3 tox 77*, KLF5 inh 18 and IEC-6 tox 18.
Screening COc1ccc(/C=N/NC(=O)c2ccco2)cc1COc1ccc(F)cc1 returned KLF5 inh -23 and IEC-6 tox 2.
For CCN1/C(=C/c2cc[n+](C)cc2)C=Cc2cc(C)ccc21 the results were APP 5UTR inh -1, Ba/F3 V617F tox 99*, BaF3 tox 73*, KLF5 inh -6 and IEC-6 tox -3.
Cc1ccc(S(=O)(=O)N(C)C)cc1NC(=O)CCCNC(=O)c1ccc(Cl)cc1 was read as KLF5 inh -18 and IEC-6 tox 1.
`COC(=O)c1ccc(N2CCN(C)CC2)c(NC(=O)c2ccc(-c3ccc(Cl)cc3)o2)c1` gave KLF5 inh -10 and IEC-6 tox -2.
For Cc1cccc2cc(CN(CC3CCCO3)C(=O)c3ccco3)c(=O)[nH]c12 (stereo unspecified) the results were APP 5UTR inh 1, Ba/F3 V617F tox -1, BaF3 tox 4, KLF5 inh 3 and IEC-6 tox -3.
For O=C(Nc1cccs1)Nc1c(F)c(F)cc(F)c1F the results were APP 5UTR inh -22, Ba/F3 V617F tox 30*, BaF3 tox 43*, KLF5 inh -8 and IEC-6 tox 4.
`Cc1ccc(C(=O)CCNc2ccc(Br)cc2)o1` gave APP 5UTR inh -31, Ba/F3 V617F tox -2, BaF3 tox 4, KLF5 inh -40 and IEC-6 tox -2.
Screening CC1(C)N=C(N)N=C(N)N1c1cccc(CN)c1 returned Ba/F3 V617F tox 61*, BaF3 tox 58*, KLF5 inh -30 and IEC-6 tox 2.

High-throughput results as filed in PubChem BioAssay.
